Pf Dd2 inh – Plasmodium falciparum Dd2 growth inhibition | P. falciparum Dd2 growth, SYBR Green, 72 h | Potency, µM (series often up to 28.9 µM), for the others: top-dose activity, negative = inhibition, hits mostly inhibitors | hit rate 4.3% among 120,000; active = well fitted inhibition curve with a large enough effect;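 also: plate controls were DMSO vehicle for no effect and reference drug for full effect; nearly all actives have a fitted effect of over 65% in size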
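Infected erythrocytes (Dd2, 0.3% parasitemia, 2.5% hematocrit final) are added to compound in RPMI-1640/Albumax II medium, grown 72 h at 37C in low oxygen, then lysed with saponin/Triton-X containing SYBR Green and read by fluorescence.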
Numbers without * were called inactive; i = inactive; ! = not confirmed by another sample; [ ] = remark or other dose. The sample as a whole holds a higher share of hits than the screen did. Potency is read from the fitted curve at half-maximal effect.

SMILES | Pf Dd2 inh
CCOc1ccccc1NC(=O)c1c(NC(=O)COc2ccccc2)sc2c1CCCC2 | 53.7%
CCCCN(C)CCNC(=O)c1cc(-c2cccnc2)nc2ccc(S(=O)(=O)N3CCC(C)CC3)cc12 | 5.01µM*
COc1ccc(C2Cn3nnc(C(=O)N4CCC(C(=O)Nc5cc(C)cc(C)c5)CC4)c3CO2)cc1 (stereo not drawn) | i
O=C(Nc1ccc(Br)cc1)c1ccc(F)c(S(=O)(=O)NC2CCCCCC2)c1 | 1.26µM*
COCCOC1CCOC2(CCN(C(=O)Nc3ccccc3F)CC2)C1 (stereo not drawn) | 12.6µM*
Cn1nccc1C(=O)N1CCC2(CC1)OC(=O)N(Cc1ccccc1C#N)C2(C)c1ccccc1 (stereo not drawn) | 10µM*
O=C(NC1CC1)[C@@H]1C[C@H](Oc2cccnc2)CN1S(=O)(=O)c1cccc(F)c1 | 8.4%
CC1=C[C@@H](CNC(=O)c2cncnc2)[C@H](C(C)C)C[C@H]1Cc1nnc(-c2ccccc2F)o1 | -4.6%
CCCc1noc(-c2ccn3c(CNC(=O)c4cccnc4)nnc3c2)n1 | -24.6%
CCOC(=O)COc1ccc(C2C(C(=O)OC)=C(C)NC3=C2C(=O)c2ccccc23)cc1Cl (stereo not drawn) | -6.2%
COc1cc2c(cc1OC)C(COc1cccc(C(F)(F)F)c1)N(C(=O)c1ccc(S(=O)(=O)N3CCCC3)cc1)CC2 (stereo not drawn) | 7.94µM*
O=C(Nc1ccc(Cl)cc1Cl)c1ccc2cncn2c1 | i
O=C(c1c(F)cccc1F)N1CCC(OC2CCN(Cc3ccccc3)CC2)CC1 | 11.2µM*
O=C(C1CCN(S(=O)(=O)c2ccc(Br)s2)CC1)N1CCN(c2ccc(F)cc2)CC1 | -8.0%
COc1cc(C(=O)NCc2c(C)noc2C)ccc1OC1CCN(C(C)=O)CC1 | -7.9%
Cc1ccc(-c2cccc(CN3CCCC(c4nc5ccc(C)cc5c(=O)[nH]4)C3)c2)c(C)c1 (stereo not drawn) | 7.94µM*!
O=C1NCCCCCCN(Cc2ccncc2)[C@@H]2CN(S(=O)(=O)Cc3cccc(F)c3)CC[C@H]12 | 8.91µM*
C1CCC(c2nc(CCOCC3CCOCC3)no2)NC1 (stereo not drawn) | i
COc1ncccc1-c1ncc2c(n1)OCCN(Cc1ccccc1)C2=O | -19.2%[44.1 µM]
O=C(O)Cn1nc(C2CCOC2)nc1C1(c2ccccc2)CC1 (stereo not drawn) | -5.1%
CCOC(=O)N1CCc2c(sc3c2c(=O)n(-c2ccc(Cl)cc2)c(=O)n3Cc2cccc(C)c2)C1 | -6.5%
CC1CCCN(CCCNC(=O)c2ccc3c(c2)N(Cc2ccc(Cl)cc2)C(=O)c2ccccc2S3(=O)=O)C1 (stereo not drawn) | i
CCOC(=O)Cc1csc(NC(=O)C2CC(=O)N(c3n[nH]c4cccc(F)c34)C2)n1 (stereo not drawn) | -0.9%
NC(=O)CCNC(=O)C1=C[C@@H](NC(=O)NC2CCCCC2)[C@@H](O)[C@H](O)C1 | 14.0%[44.1 µM]
O=C1CCC(C(=O)N2CCSCC2)CN1CCc1cccc(F)c1 (stereo not drawn) | -0.2%
SMILES | Pf Dd2 inh
CN1CCN(C(=O)N2CCCC(CNS(=O)(=O)c3cccs3)C2)CC1 (stereo not drawn) | -10.8%
CCOc1ccc(C(=O)N2C[C@@H](CO)[C@H](c3nc(C4CC4)no3)C2)cc1 | -5.1%
C=CCNC(=O)c1cnn2c1CN([S+](=O)([O-])c1cccc(C(F)(F)F)c1)CC2 | 4.1%
O=C1NCCCCCCN(C(=O)COc2ccccc2)[C@H]2CCCC[C@@H]12 | -25.0%
CCOC(=O)c1ccc(N2C(=O)c3[nH]nc(-c4ccc(C)cc4)c3C2c2cccc(F)c2)cc1 (stereo not drawn) | 5.01µM*
O=C(O)C1(Oc2ccc3ncccc3c2)CCN(Cc2cccnc2)CC1 | 0.4%
CCOc1ccc(-c2nnc(SCC(=O)Nc3ccc(C)cc3Cl)o2)cc1 | 13.5%
COc1ccc(CCNC(=O)c2ccc3c(c2)N(Cc2cccc(C)c2)C(=O)c2ccccc2S3(=O)=O)cc1OC | i
Cc1cnccc1NCCNc1ncncn1 | 4.4%
CSc1ccc(CNC(=O)C2CCN(C(=O)c3ncn4c3COC(c3ccccc3)C4)CC2)cc1 (stereo not drawn) | i
CN(C)c1cccc(C(=O)NCC2CCN(c3cc(-c4ccc(Cl)cc4)[nH]n3)CC2)c1 | i
COc1cccc([S+](=O)([O-])N2CCn3c(nn(-c4ccc(C(F)(F)F)cc4)c3=O)C2)c1 | -2.3%
Cc1ccc(C(=O)N2CCC([C@@H]3CNC[C@H]3CO)CC2)cc1F | -17.8%
Cc1ccc(NC(=O)c2cc(S(=O)(=O)NCCc3ccc(Cl)cc3)ccc2F)cc1 | i
CCN1c2cc(C(=O)Nc3ccc(Oc4ccccc4)cc3)ccc2C(=O)N2CCCCC21 (stereo not drawn) | i
CCn1ncc(CN2CCCN(S(C)(=O)=O)C(c3ccccc3)CC(=O)NCC2)c1C (stereo not drawn) | -11.6%
COc1ccc(C(=O)CC2(O)C(=O)N(Cc3ccccc3Cl)c3ccccc32)cc1 (stereo not drawn) | 9.4%
Cc1cccc2nc(-c3ccc(N(C)C)cc3)c(Nc3ccc4c(c3)OCO4)n12 | 7.94µM*
COc1cccc(CSc2nc3ccncc3n2CC(=O)Nc2ccc(OC)c(OC)c2OC)c1 | -9.9%
Cc1ccc(OCCSc2nc(-c3ccccc3C)nc3cc(=O)[nH]n23)cc1Cl | 3.7%
Cc1ccc(-n2ncc(C(=O)NCc3cccs3)c2C2CCN(C(=O)OC(C)(C)C)CC2)cc1 | i
CN(C)c1ccc(C(=O)Nc2ccc(-c3nc4ccccc4o3)cc2)cc1 | -25.3%
CCOC(=O)C1CCN(C(=O)c2ccc3c(c2)sc2nc(-c4ccc(OC)cc4)cn23)CC1 | i
Cc1nc(C2CC(NC(=O)Cn3cc(Cl)c(C)n3)C2)cc(=O)[nH]1 (stereo not drawn) | -10.5%
CC(=O)N1CCC2(CNS(=O)(=O)c3cnccc3O2)C1 (stereo not drawn) | 21.7%
SMILES | Pf Dd2 inh
Cc1ccc(CN2CCC(N3CC(OCC4CC4)C34CCOCC4)CC2)s1 (stereo not drawn) | 10µM*
COc1ccc(CN2CCC3(CC2)OC(=O)N(Cc2ccccc2C#N)C3(C)c2ccccc2)cc1O (stereo not drawn) | -15.8%
CCN1C(=O)C2CC3(CCN(C(=O)c4cnc(C)cn4)CC3)CN2C1=O (stereo not drawn) | 10.2%
O=C(O)c1ccc(-c2ccc(C(=O)O)nc2)cc1 | -1.7%[44.1 µM]
CC(=O)NCCc1ncc(C)n1C1CCCC1 | -3.0%
COc1ccc(CNC(=O)Nc2cn(CC(C)C)c(=O)c3ccccc23)c(OC)c1 | i
CN(C)S(=O)(=O)N1CC[C@@H]2C(=O)NCCCCCCN(Cc3ccncc3)[C@@H]2C1 | -24.6%
COc1ccc(-c2cc(C(=O)NCc3ccc(C)cc3)c3cc(C(C)C)ccc3n2)cc1 | 26.8%
CCCOc1ccccc1C(C)Nc1nc(-c2cccnc2)nc2c1CNC2 (stereo not drawn) | 11.2µM*
OCC1(Cc2ccccc2F)CCCN(c2nccc(C(F)(F)F)n2)C1 (stereo not drawn) | i
CN1CCC(NC(=O)C2CCCN(S(C)(=O)=O)CCC(=O)NCC2)CC1 (stereo not drawn) | 18.9%
CCN(c1ccc2c(c1)OCO2)C1CN(C(=O)OC(C)(C)C)C1 | -14.2%
Cc1noc(C)c1[S+](=O)([O-])N1CCC2(CC1)COc1ccccc1NC2=O | 8.91µM*
O=c1c2c(CO)c(-c3ccccc3)nn2ccn1Cc1cccc(F)c1 | i
COc1ccc(-c2cc(-c3cnn(C)c3)cn3cncc23)cn1 | 10µM*
Cc1ccccc1NC(=O)c1ccc2c(c1)N(C)C1CCCN1C2=O (stereo not drawn) | i
